# Experimental data as given in PubChem BioAssay (NCI).
# Compounds without any hit were thinned out: in the full panel of roughly 83,000, 20% have a hit.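 96-well plates, one dose, 48 hours. Percent growth reported; active if below 10.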 The source made the active and inactive calls.
# System: HCC-2998 colon
# Experiment: NCI-60 one-dose screen, 48 h (100 = growth as untreated, 0 = no growth, -100 = all killed)
# Conditions: 10 µM unless noted
row,SMILES,growth
1,Cc1cc(S(=O)(=O)/N=C(\N)n2nc(C)c(C)c2C)c(SCc2ccccc2)cc1Cl,56.9% (inactive)
2,CS(=O)(=O)Nc1cncc(-c2ccc3ncnc(Nc4cncc(Cl)c4)c3c2)c1,95% (inactive)
3,CC(C)(Sc1cc(C(C)(C)C)c(OC(=O)CCCC(=O)O)c(C(C)(C)C)c1)Sc1cc(C(C)(C)C)c(OC(=O)CCCC(=O)O)c(C(C)(C)C)c1,22.1% (inactive)
4,COc1cc2c(c(OC)c1OC)CCC(c1cccc(NC(=O)c3ccc(Br)cc3)c1)O2 (stereo not given),102% (inactive)
5,COc1ccc(CNc2c3ccccc3nc3ccccc23)cc1,38.6% (inactive)
6,N#CSc1c[nH]c2cccc(/C=C/C(=O)/C=C(/C=C/c3cccc4[nH]cc(SC#N)c34)OB(F)F)c12,-32.7% (active)
7,CC1=NC2=Nn3c(c4cnn(-c5ccccc5)c4n/c3=N\N)NN2C(c2ccccc2)=C1,99.2% (inactive)
8,COc1ccc(\C=N/N=C(N)/C(N)=N\N=C/c2ccc(OC)cc2)cc1,110% (inactive)
9,NC(=O)c1cccc(-n2ccc3cc(NC(=O)c4ccc(N5CCOCC5)c(C(F)(F)F)c4)ccc32)n1,79.8% (inactive)
10,COc1ccc(-c2nc3cc(C(=O)NCc4ccccc4)ccc3n2C2CCCCC2)cc1,79.3% (inactive)
11,CN(C)CC(C)(C)C(=O)/C=C/c1ccccc1,-75.7% [25 µM] (active)
12,C=CCn1c(SCC(=O)Nc2ccc(C(=O)/C=C/c3ccc(Cl)cc3)cc2)nnc1-c1ccc(Br)cc1,93.8% (inactive)
13,Cc1cn(-c2cc(NC(=O)c3cccc(C#Cc4cccc5[nH]nc(N)c45)c3)cc(C(F)(F)F)c2)cn1,39.1% (inactive)
14,Oc1c(I)cc(I)cc1CNCCN(Cc1ccccn1)Cc1ccccn1,-86.8% (active)
15,C=CC[Se]C(=O)Cc1c(C)n(C(=O)c2ccc(Cl)cc2)c2ccc(OC)cc12,4.27% (active)
16,CCC(=C(c1ccc(OCCN2CCCCC2)cc1)c1ccc(OCCN2CCCCC2)cc1)c1ccc(Cl)cc1,-87% (active)
17,Cc1ccc(/C=C2\COc3ccc(O)cc3C2=O)cc1,112% (inactive)
18,COc1cc2nc3cc([N+](=O)[O-])ccc3c(NCCNCC(C)O)c2cc1OC (stereo not given),-47.8% (active)
19,O=C(NNC(=O)c1ccc(NC(=O)c2ccccn2)cc1)Nc1ccc([N+](=O)[O-])cc1,109% (inactive)
20,O=C(Nc1ccc(Oc2cccc(F)c2)c(Cl)c1)c1cccnc1,57.7% (inactive)

row,SMILES,growth
1,CCCc1c(OC(=O)c2ccccc2)nc2[nH]c(=O)sc2c1C,93.5% (inactive)
2,CCCCCN1C(=O)/C(=c2\sc3n(c2=O)C2C(NN=3)N(CC)C(=O)N2CC)c2ccccc21 (stereo not given),-17.1% (active)
3,CCOC(=O)c1cc(C)n(-c2ccc(C(=O)O)cc2)c1C,133% (inactive)
4,O=C1NC(=O)C(Cc2ccc(OCc3ccc(-c4ccc(Cl)cc4Cl)cc3)cc2)S1 (stereo not given),60.8% (inactive)
5,CC/C=C\C[C@H](O)C/C=C1/C(=O)C=C[C@@H]1C/C=C\CCCC(=O)N(C)C,-90.7% (active)
6,NC(=O)CSc1oc(-c2ccccc2)nc1S(=O)(=O)c1ccc(Br)cc1,93.3% (inactive)
7,COc1cc(-c2nccc3[nH]c(-c4ccc5cc[nH]c5c4)nc23)cc(OC)c1OC,-19.2% (active)
8,Cc1nc2sc(C(=O)Nc3cccc(Br)c3)c(N)c2cc1C(O)c1ccccc1 (stereo not given),18.2% (inactive)
9,CC(C)c1ccc(Cc2cnc(NC(=O)c3cc(Br)cs3)s2)cc1,64% (inactive)
10,Cc1ccc(-c2nc([P+](c3ccccc3)(c3ccccc3)c3ccccc3)c(S(=O)(=O)c3ccc(C)cc3)o2)cc1,38.3% (inactive)
11,COC(CC(F)F)c1cn(S(=O)(=O)c2ccc(C)cc2)c2ccccc12 (stereo not given),63.3% (inactive)
12,Cc1ccc(C[P+](c2ccccc2)(c2ccccc2)c2ccccc2)cc1,-26.4% (active)
13,Cn1cc(-c2nonc2-c2cn(C)c3ccccc23)c2ccccc21,51.2% (inactive)
14,CC1=C2[C@@H](CC1)[C@]1(C)O[C@@](C(C)C)(C[C@H]1OC(=O)[C@H](C)O)[C@H]2OC(=O)/C=C/c1ccccc1,90.7% (inactive)
15,Cc1c(-c2ccc(O)cc2)n(Cc2ccc(OCCN3CCCCCC3)cc2)c2ccc(O)cc12,114% (inactive)
16,CCOC(=O)C(=O)C(C(=O)OCC)c1ccccc1 (stereo not given),114% (inactive)
17,CS(=O)(=O)c1ccc(-c2cnn3ccc(-c4cccc(S(=O)(=O)C5CC5)c4)nc23)cc1,75.4% (inactive)
18,O=S(=O)(NCCNc1nccc(-c2c(-c3ccc(F)c(O)c3)nc3occn23)n1)c1ccc(Cl)cc1,102% (inactive)
19,Nc1n[nH]c2cccc(C#Cc3cccc(NC(=O)c4cc(F)cc(C(F)(F)F)c4)c3)c12,70.8% (inactive)
20,N#Cc1nc(-c2ccc(F)cc2)oc1S(=O)(=O)N1CCOCC1,106% (inactive)
